The source of these data is PubChem BioAssay AID590 (National Center for Advancing Translational Sciences (NCATS), 2007).

The structures appear in SMILES notation. Screen size: about 59,000 compounds; about 6,500 (11%) were called active. Not shown: some 15% with an inconclusive outcome. Cut-off read from the data, not from the text of the source: active = max dye-equivalent concentration above about 10 nM; inconclusive = mostly about 1.1 nM to 9.6 nM; inactive = weaker than that. Many of the other results were omitted from the sample, so actives are more common in it than they were.

This assay is described as follows: qHTS Assay for Spectroscopic Profiling in A350 Spectral Region. Conditions: Compound autofluorescence, 340/450 nm, Alexa 350 dye-equivalents; stronger effect = higher value.
Consider `Cc1ccc(C(=O)NC2CCN(C(=O)N3CCOCC3)CC2)cc1`, for which the max dye-equivalent concentration entry is “inactive”.

In the case of `CC(=O)c1cc(C#N)c(SCC(=O)C(C)(C)C)nc1C`, the max dye-equivalent concentration entry was “inactive”.

`COc1ccc(OCC(=O)OCCN(C)C)cc1`: the max dye-equivalent concentration entry was “inactive”.

Regarding `CCn1c(=N)c(S(=O)(=O)c2ccc(F)cc2)cc2c(=O)n3ccccc3nc21`, the max dye-equivalent concentration was 780 nM (active).

In the case of `CCOc1ccc2cc(C#N)c(SCC(=O)OC)nc2c1`, the max dye-equivalent concentration was 31 nM (active).

Take `CCCCn1c(SCC(=O)NCC2CCCO2)nc2ccc(N3CCOCC3)cc2c1=O` (stereo not drawn): the max dye-equivalent concentration was 71 nM (active).

For the compound `CCC(=O)Nc1ccc2c(c1)nc(CCN1CCN(C)CC1)n2C`, the max dye-equivalent concentration entry was “inactive”.

Regarding `COc1cc(C2C(C(=O)c3ccc(C)o3)=C(O)C(=O)N2Cc2cccnc2)ccc1O` (stereo not drawn), the max dye-equivalent concentration entry was “inactive”.

On to `CC(C)N(C(=O)COC(=O)c1ccccc1C(=O)N1CCN(c2ccc(F)cc2)CC1)C(C)C`, for which the max dye-equivalent concentration entry is “inactive”.

Regarding `O=S(=O)(c1cccs1)N1CCN(Cc2ccccc2)CC1`, the max dye-equivalent concentration entry was “inactive”.

With `CCN(CC)C(=O)c1sc(NC(=O)c2ccco2)c(C#N)c1C`, the max dye-equivalent concentration result is “inactive”.

As for `O=C(CSc1nc2ccccc2o1)N1CCN(c2ccc(Cl)cc2)CC1`, the max dye-equivalent concentration result is “inactive”.

In the case of `C=CCC(NCCCO)c1cccc(OC)c1OC` (stereo not drawn), the max dye-equivalent concentration entry is “inactive”.

For `Cc1cc(Cl)c(S(=O)(=O)Nc2ccc3c(c2)OCCO3)cc1OCC(N)=O`, the max dye-equivalent concentration entry is “inactive”.

For `O=C(Nc1c(Cl)cccc1Cl)C1CCC1`, the max dye-equivalent concentration result is “inactive”.

For `CN(CCC#N)c1ncnc2scc(-c3ccccc3)c12`, the max dye-equivalent concentration entry is “inactive”.

For the compound `COc1ccc(N2C(=O)CN=C2Nc2cccc(C)c2C)cc1OC`, the max dye-equivalent concentration result is “inactive”.

`O=C(COc1ccc(S(=O)(=O)NCCc2ccccc2)cc1)N1CCCC1`: the max dye-equivalent concentration result is “inactive”.

`N#C/C(=C\c1ccc(O)c(O)c1)C(=O)NCc1ccccc1`: the max dye-equivalent concentration entry is “inactive”.

In the case of `CN1C(=O)c2ccc(NC(=O)c3c(F)c(F)c(F)c(F)c3F)cc2C1=O`, the max dye-equivalent concentration is 110 nM (active).

On to `COc1ccc(OC)c(-n2cc3c(=O)n(C)c(=O)n(C)c3c2)c1`, for which the max dye-equivalent concentration result is “inactive”.

Consider `CC(=O)N1CCC2(CC1)CCN(c1ccncc1)CC2`, for which the max dye-equivalent concentration result was “inactive”.

Turning to `CCN1C(=O)/C(=C\N2CCN(c3cccc(Cl)c3)CC2)SC1=S`, the max dye-equivalent concentration entry was “inactive”.

With `O=S(=O)(c1cccs1)N1CCc2ccccc2C1`, the max dye-equivalent concentration result is “inactive”.

Consider `CN(C(=O)COc1ccccc1)c1nnc(-c2ccncc2)s1`, for which the max dye-equivalent concentration entry was “inactive”.

Regarding `Cn1c(=O)[nH]c(=O)c2c1nc(Br)n2CCCCSc1nc2ccccc2o1`, the max dye-equivalent concentration entry is “inactive”.

Turning to `CCC(c1nnnn1C1CCCC1)N1CCN(C(=O)c2ccco2)CC1` (stereo not drawn), the max dye-equivalent concentration result was “inactive”.

Take `O=C(c1ccncc1)N1CCC2(CCCN(C(c3ccccc3)c3ccccc3)C2)CC1`: the max dye-equivalent concentration result is “inactive”.

In the case of `Cc1ccc(S(=O)(=O)NCC(=O)OCC(=O)N2CCc3ccccc32)cc1`, the max dye-equivalent concentration entry was “inactive”.

`COc1ccccc1Nc1nc(N)nc(CN(C)C2CCCCC2)n1`: the max dye-equivalent concentration entry was “inactive”.

On to `Cc1ccc(S(=O)(=O)c2c(N)n(C)c3nc4ccccc4nc23)cc1`, for which the max dye-equivalent concentration is 3600 nM (active).

For `O=C(CSc1nnc(-c2ccc(NS(=O)(=O)c3ccccc3)cc2)o1)NCC1CCCO1` (stereo not drawn), the max dye-equivalent concentration result is “inactive”.

For the compound `Cc1ccc(SCCN2C(=O)NC(C)(C)C2=O)cc1`, the max dye-equivalent concentration result was “inactive”.

With `CCN(CC)CCN1C(=O)C(=O)/C(=C(/O)c2ccc(OC)c(OC)c2)C1c1ccccn1` (stereo not drawn), the max dye-equivalent concentration is 42 nM (active).

`Cc1ccc(C)n1-c1ccncc1`: the max dye-equivalent concentration result is “inactive”.

As for `COc1ccc(CC(=O)Nc2nc3n(n2)C(c2ccccc2)CC(=O)N3)cc1OC` (stereo not drawn), the max dye-equivalent concentration entry was “inactive”.

For `O=c1c(-c2cccs2)nc2cnc(Oc3ccccc3)nc2n1-c1ccccc1`, the max dye-equivalent concentration was 21 nM (active).

`CN(c1nc2ccccc2n2c(-c3ccco3)nnc12)S(=O)(=O)c1ccccc1`: the max dye-equivalent concentration was 39 nM (active).

Take `CCN(CC)P(=O)(C(NC(=O)OC)C(F)(F)C(F)(F)C(F)(F)C(F)F)N(CC)CC` (stereo not drawn): the max dye-equivalent concentration entry is “inactive”.

Consider `CCOc1ccc(CNC(=O)C2CC(=O)N(C3CCCC3)C2)cc1OC` (stereo not drawn), for which the max dye-equivalent concentration entry was “inactive”.

Turning to `O=C(C1CCN(S(=O)(=O)c2cccs2)CC1)N1CCCCCC1`, the max dye-equivalent concentration result was “inactive”.

Consider `CCOC(=O)N1CCC(NC(=O)Cc2cn(C)c3ccccc23)CC1`, for which the max dye-equivalent concentration result is “inactive”.

As for `COC(=O)c1c(NC(=O)c2cccs2)sc2c1CCCC2`, the max dye-equivalent concentration was 65 nM (active).

For the compound `O=C(COc1ccc2c3c(c(=O)oc2c1)CCC3)NC1CCCCC1`, the max dye-equivalent concentration is 82 nM (active).

Take `O=S(=O)(CCc1nc2ccccc2o1)c1ccc(Cl)cc1`: the max dye-equivalent concentration entry was “inactive”.

With `O=C(NC12CC3CC(CC(C3)C1)C2)N1CCCC(CO)C1` (stereo not drawn), the max dye-equivalent concentration result was “inactive”.

On to `COc1ccc(OC)c(C(=O)CSc2nnc(-c3cccs3)o2)c1`, for which the max dye-equivalent concentration was 150 nM (active).

For the compound `CCSC1=C(C#N)C(=O)n2c1cc1c2CCCC1`, the max dye-equivalent concentration entry is “inactive”.

`COc1ccc(OC)c(S(=O)(=O)N(C)CC(=O)N2CCN(c3ccccc3)CC2)c1`: the max dye-equivalent concentration entry is “inactive”.

For `CC(Nc1nc(N2CCCC2)nc2ccccc12)c1ccccc1` (stereo not drawn), the max dye-equivalent concentration is 170 nM (active).

Regarding `Cc1nc2nc(SCC(=O)NCc3ccco3)nn2c(C)c1Cc1ccccc1`, the max dye-equivalent concentration entry was “inactive”.

In the case of `O=C(OCc1cc2ccccc2[nH]c1=O)c1cccnc1`, the max dye-equivalent concentration result was “inactive”.

For `COc1cc2[nH]c(=S)n(CCN3CCCCC3C)c(=O)c2cc1OC` (stereo not drawn), the max dye-equivalent concentration result was “inactive”.
